# Measurements taken from PubChem BioAssay AID1159580 (chemical genetic matrix, 2015).
# The whole screen tested about 5,500 compounds, of which about 2,000 (36%) were called active. Another 18% or so got no clear call; they are omitted. The list shows a part of the results. Unmarked numbers belong to inactive results. Cut-off read from the data, not from the text of the source: active = normalized growth mostly below about 0.91 (no sharp cut-off); inconclusive = no clear call, values can overlap the other calls; inactive = mostly above about 0.92.
# Test: chemical genetic growth profiling, strain panel (AID 1159580);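 note: tested at 20 µM; growth read once vehicle control cultures reached saturation at 30 °C; 1 = growth at the plate median or of vehicle wells; lower values mean less growth of the strain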
# Conditions: S. cerevisiae deletion strains, growth OD
# [1] = locus YAL013W, strain DEP1, stronger effect = lower value
# [2] = locus YAL040C, strain CLN3, stronger effect = lower value
# [3] = locus YER002W, strain NOP16, stronger effect = lower value
# [4] = locus YMR263W, strain SAP30, stronger effect = lower value
# [5] = locus YNL175C, strain NOP13, stronger effect = lower value
# [6] = locus YNL197C, strain WHI3, stronger effect = lower value
# [7] = locus YNL224C, strain SQS1, stronger effect = lower value
# [8] = locus YOR083W, strain WHI5 (second series), stronger effect = lower value
# [9] = locus YPL241C, strain CIN2, stronger effect = lower value
# [10] = locus YGR078C, strain PAC10, stronger effect = lower value
# [11] = locus YJR075W, strain HOC1, stronger effect = lower value
# [12] = locus YNL153C, strain GIM3, stronger effect = lower value
# [13] = locus YNL322C, strain KRE1, stronger effect = lower value
compound,measurement,setting,value
CN1CCCC1CCOC(C)(c1ccccc1)c1ccc(Cl)cc1 (centres undefined),normalized growth,[1],0.981
same,normalized growth,[2],0.986
same,normalized growth,"locus YCL061C, strain MRC1 (second series), stronger effect = lower value",0.982
same,normalized growth,"locus YDR363W, strain ESC2, stronger effect = lower value",0.983
same,normalized growth,[3],1
same,normalized growth,"locus YGR229C, strain SMI1, stronger effect = lower value",0.714 (active)
same,normalized growth,[4],0.955
same,normalized growth,[5],0.995
same,normalized growth,[6],1.03
same,normalized growth,[7],1.01
same,normalized growth,[8],0.986
same,normalized growth,[9],0.996
Brc1ccc([C@H]2CN3CCSC3=N2)cc1,normalized growth,[2],1.01
same,normalized growth,[3],1.03
same,normalized growth,[10],1.02
same,normalized growth,[11],0.983
same,normalized growth,[12],0.997
same,normalized growth,[5],1.01
same,normalized growth,[6],1.01
same,normalized growth,[7],1.01
same,normalized growth,[13],0.997
same,normalized growth,[8],1.02
Brc1cccc(C=NCc2ccccc2)c1,normalized growth,[1],0.87 (active)
same,normalized growth,"locus YBR229C, strain ROT2, stronger effect = lower value",0.843 (active)
same,normalized growth,"locus YDL101C, strain DUN1, stronger effect = lower value",0.888 (active)
same,normalized growth,"locus YDL134C, strain PPH21, stronger effect = lower value",0.765 (active)
same,normalized growth,"locus YDR150W, strain NUM1, stronger effect = lower value",0.932
same,normalized growth,"locus YEL061C, strain CIN8, stronger effect = lower value",0.621 (active)
same,normalized growth,[10],0.847 (active)
same,normalized growth,"locus YHR030C, strain SLT2, stronger effect = lower value",0.198 (active)
same,normalized growth,"locus YHR087W, strain rtc3, stronger effect = lower value",0.788 (active)
same,normalized growth,"locus YJL187C, strain SWE1, stronger effect = lower value",0.848 (active)
same,normalized growth,"locus YJR043C, strain POL32, stronger effect = lower value",0.954
same,normalized growth,[11],0.719 (active)
same,normalized growth,"locus YLR039C, strain RIC1, stronger effect = lower value",0.242 (active)
same,normalized growth,"locus YLR058C, strain SHM2 (second series), stronger effect = lower value",0.961
same,normalized growth,"locus YLR085C, strain ARP6, stronger effect = lower value",0.333 (active)
same,normalized growth,"locus YLR262C, strain YPT6, stronger effect = lower value",0.23 (active)
same,normalized growth,"locus YML094W, strain GIM5, stronger effect = lower value",0.656 (active)
same,normalized growth,"locus YMR219W, strain ESC1, stronger effect = lower value",0.92 (active)
same,normalized growth,[4],0.883 (active)
same,normalized growth,"locus YNL128W, strain TEP1, stronger effect = lower value",0.829 (active)
same,normalized growth,[12],0.921 (active)
same,normalized growth,"locus YNL298W, strain CLA4 (second series), stronger effect = lower value",0.664 (active)
same,normalized growth,[13],0.983
same,normalized growth,"locus YNR030W, strain Alg12, stronger effect = lower value",0.761 (active)
same,normalized growth,"locus YPL055C, strain LGE1, stronger effect = lower value",0.825
same,normalized growth,[9],0.663 (active)
same,normalized growth,"locus YPR135W, strain CTF4, stronger effect = lower value",0.366 (active)
